The target of assay [1] is Serine/threonine-protein kinase PAK 6 (Homo sapiens) (UniProt Q9NQU5). Conditions: at 1 µM.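 Note: values are mean percent inhibition of PAK6 kinase.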
Assay [2] relates to Tyrosine-protein kinase ABL1 (Homo sapiens), P00519 [E255K]. Particulars: at 0.1 µM.
Assay [3] shares this test system. Particulars: at 1 µM.
For assay [4], the system named is Tyrosine-protein kinase ABL1 (Homo sapiens), P00519 [H396P]. Particulars: at 0.1 µM.
The test system is the same in assay [5]. Conditions: at 1 µM.
The subject of assay [6] is Tyrosine-protein kinase ABL1 (Homo sapiens), P00519 [M351T]. Conditions: at 0.1 µM.
For assay [7] the test system is unchanged. Particulars: at 1 µM.
Assay [8] has as its system Tyrosine-protein kinase ABL1 (Homo sapiens), P00519 [Q252H]. Conditions: at 0.1 µM.
Assay [9] shares this test system. Conditions: at 1 µM.
For assay [10], the system named is Tyrosine-protein kinase ABL1 (Homo sapiens), P00519 [T315I]. Particulars: at 0.1 µM.
The test system is the same in assay [11]. Particulars: at 1 µM.
Assay [12] deals with Tyrosine-protein kinase ABL1 (Homo sapiens), P00519 [Y253F]. Conditions: at 0.1 µM.
Assay [13] has the same test system. Conditions: at 1 µM.
The target in assay [14] is Tyrosine-protein kinase ABL1 (Homo sapiens) (UniProt P00519). Conditions: at 0.1 µM.
For assay [15] the target is unchanged. Particulars: at 1 µM.
The target in assay [16] is ALK tyrosine kinase receptor (Homo sapiens) (UniProt Q9UM73). Particulars: at 0.1 µM.
The target is the same in assay [17]. Particulars: at 1 µM.
The target of assay [18] is Tyrosine-protein kinase ABL2 (Homo sapiens) (UniProt P42684). Conditions: at 0.1 µM.
The target is the same in assay [19]. Conditions: at 1 µM.
Assay [20] deals with Tyrosine-protein kinase receptor UFO (Homo sapiens) (UniProt P30530). Conditions: at 0.1 µM.

Molecules are shown by their SMILES.

ALK tyrosine kinase receptor (Homo sapiens), sequence (Q9UM73 19-1620 limits assumed): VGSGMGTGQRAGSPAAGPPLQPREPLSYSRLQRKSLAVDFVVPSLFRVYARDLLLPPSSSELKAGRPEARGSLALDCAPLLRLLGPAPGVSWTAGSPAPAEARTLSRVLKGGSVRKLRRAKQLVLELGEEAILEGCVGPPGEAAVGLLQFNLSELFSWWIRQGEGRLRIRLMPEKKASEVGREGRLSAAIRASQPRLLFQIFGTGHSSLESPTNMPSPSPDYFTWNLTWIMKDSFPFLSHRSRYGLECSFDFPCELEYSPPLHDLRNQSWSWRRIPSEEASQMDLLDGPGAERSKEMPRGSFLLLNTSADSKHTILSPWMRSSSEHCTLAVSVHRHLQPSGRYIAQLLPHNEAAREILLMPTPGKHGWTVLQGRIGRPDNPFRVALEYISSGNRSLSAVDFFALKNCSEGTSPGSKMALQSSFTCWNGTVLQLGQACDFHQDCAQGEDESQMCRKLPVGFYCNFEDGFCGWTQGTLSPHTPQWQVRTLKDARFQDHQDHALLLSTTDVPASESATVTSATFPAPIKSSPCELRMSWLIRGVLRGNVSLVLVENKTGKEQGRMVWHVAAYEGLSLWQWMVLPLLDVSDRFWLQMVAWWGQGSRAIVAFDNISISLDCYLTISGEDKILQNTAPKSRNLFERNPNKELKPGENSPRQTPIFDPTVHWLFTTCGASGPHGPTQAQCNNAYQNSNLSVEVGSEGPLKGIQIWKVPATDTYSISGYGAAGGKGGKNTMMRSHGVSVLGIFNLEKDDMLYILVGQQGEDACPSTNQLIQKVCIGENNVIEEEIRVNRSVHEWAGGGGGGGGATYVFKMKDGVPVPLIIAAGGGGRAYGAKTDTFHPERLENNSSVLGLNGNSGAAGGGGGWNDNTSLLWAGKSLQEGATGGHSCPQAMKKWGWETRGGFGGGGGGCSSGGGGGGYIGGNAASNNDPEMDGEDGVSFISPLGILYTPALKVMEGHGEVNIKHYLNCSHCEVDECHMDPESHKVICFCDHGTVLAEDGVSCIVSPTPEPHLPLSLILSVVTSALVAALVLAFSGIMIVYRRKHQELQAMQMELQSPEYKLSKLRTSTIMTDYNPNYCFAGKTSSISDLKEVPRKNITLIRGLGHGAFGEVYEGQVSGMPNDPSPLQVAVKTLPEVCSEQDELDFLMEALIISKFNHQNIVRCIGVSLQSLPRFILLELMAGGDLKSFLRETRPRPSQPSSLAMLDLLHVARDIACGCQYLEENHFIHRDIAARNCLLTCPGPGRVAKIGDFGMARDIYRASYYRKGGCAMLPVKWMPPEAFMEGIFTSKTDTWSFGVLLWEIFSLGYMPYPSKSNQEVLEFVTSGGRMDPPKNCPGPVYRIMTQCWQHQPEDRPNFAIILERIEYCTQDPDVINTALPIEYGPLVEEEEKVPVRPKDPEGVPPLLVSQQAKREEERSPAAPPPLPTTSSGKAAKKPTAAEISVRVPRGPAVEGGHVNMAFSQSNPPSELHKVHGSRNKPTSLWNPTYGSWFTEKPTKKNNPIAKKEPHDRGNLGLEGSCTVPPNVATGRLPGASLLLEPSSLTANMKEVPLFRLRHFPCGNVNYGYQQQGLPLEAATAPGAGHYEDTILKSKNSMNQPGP
Tyrosine-protein kinase receptor UFO (Homo sapiens), sequence (P30530 whole entry): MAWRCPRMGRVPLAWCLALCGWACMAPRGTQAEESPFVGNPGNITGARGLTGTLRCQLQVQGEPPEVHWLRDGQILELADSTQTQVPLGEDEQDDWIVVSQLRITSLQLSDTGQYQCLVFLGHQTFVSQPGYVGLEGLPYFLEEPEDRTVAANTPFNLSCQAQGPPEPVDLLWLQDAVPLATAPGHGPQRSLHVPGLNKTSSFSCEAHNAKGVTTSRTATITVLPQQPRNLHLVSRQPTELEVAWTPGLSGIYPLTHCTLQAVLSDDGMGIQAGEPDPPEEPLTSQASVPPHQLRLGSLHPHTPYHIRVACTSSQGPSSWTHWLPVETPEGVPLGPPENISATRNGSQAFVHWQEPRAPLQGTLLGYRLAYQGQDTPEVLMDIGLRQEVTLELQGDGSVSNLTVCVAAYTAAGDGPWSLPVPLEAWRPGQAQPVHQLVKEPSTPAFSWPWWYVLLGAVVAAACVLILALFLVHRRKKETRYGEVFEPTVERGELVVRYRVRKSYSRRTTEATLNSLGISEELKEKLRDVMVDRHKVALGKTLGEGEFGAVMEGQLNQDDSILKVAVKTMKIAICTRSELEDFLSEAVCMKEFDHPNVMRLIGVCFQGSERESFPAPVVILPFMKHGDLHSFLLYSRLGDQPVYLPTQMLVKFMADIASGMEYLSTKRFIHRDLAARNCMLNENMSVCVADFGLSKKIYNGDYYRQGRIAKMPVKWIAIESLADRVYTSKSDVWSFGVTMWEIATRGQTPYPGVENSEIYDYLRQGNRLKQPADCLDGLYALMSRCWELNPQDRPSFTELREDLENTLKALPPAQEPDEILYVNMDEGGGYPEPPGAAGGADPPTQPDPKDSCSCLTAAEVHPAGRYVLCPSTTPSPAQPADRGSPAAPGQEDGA
Tyrosine-protein kinase ABL2 (Homo sapiens), sequence (P42684 whole entry): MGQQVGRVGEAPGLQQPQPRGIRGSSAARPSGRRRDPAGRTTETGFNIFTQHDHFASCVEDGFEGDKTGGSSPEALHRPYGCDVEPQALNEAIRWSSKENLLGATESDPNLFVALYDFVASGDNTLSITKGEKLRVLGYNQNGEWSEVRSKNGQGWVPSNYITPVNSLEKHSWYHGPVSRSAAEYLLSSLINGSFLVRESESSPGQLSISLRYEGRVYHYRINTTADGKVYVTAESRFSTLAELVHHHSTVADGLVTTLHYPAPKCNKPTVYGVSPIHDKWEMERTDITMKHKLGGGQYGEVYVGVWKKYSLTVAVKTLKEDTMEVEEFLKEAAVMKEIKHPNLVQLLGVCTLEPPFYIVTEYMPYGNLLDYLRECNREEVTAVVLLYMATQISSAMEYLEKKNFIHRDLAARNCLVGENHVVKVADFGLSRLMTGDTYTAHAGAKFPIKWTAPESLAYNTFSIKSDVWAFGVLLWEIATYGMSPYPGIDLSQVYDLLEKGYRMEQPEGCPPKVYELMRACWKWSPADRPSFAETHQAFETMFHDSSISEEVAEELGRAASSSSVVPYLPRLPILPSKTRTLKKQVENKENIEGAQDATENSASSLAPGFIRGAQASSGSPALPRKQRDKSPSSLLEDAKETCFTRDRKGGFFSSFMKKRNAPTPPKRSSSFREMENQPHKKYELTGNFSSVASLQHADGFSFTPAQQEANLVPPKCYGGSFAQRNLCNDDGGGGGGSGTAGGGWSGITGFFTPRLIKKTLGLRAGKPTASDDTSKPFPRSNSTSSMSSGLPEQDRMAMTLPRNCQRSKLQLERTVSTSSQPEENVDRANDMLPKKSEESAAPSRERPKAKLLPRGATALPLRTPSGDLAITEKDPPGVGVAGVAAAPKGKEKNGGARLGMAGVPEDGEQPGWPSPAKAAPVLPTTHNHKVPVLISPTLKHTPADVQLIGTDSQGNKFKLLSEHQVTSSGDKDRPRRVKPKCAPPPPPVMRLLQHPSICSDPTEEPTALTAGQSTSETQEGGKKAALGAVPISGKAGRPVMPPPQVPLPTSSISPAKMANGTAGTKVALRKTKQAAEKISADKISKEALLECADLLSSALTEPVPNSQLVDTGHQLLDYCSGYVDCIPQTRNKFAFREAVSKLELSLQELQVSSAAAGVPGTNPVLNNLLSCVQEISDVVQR
Serine/threonine-protein kinase PAK 6 (Homo sapiens), sequence (Q9NQU5 whole entry, looked up): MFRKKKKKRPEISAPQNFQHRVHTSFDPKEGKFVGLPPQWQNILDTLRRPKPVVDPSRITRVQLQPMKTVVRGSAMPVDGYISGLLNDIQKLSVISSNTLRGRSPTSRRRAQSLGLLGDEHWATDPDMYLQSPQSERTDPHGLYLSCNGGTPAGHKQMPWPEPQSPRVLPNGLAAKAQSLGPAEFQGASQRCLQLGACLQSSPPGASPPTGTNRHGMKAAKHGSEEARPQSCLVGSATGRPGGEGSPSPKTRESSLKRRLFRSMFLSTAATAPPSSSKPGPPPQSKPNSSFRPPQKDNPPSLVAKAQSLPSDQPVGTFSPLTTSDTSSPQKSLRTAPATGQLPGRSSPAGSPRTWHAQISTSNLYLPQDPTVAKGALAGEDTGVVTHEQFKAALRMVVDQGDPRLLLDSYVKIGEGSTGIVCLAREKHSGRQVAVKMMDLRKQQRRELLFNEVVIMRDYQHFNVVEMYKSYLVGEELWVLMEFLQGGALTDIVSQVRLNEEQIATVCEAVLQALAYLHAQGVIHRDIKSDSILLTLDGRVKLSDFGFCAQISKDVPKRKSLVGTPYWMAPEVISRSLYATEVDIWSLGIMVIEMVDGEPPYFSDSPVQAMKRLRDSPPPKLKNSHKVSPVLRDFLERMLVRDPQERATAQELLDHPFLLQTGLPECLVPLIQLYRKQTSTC

Regarding `COc1ccc(Nc2ncc(-c3ccccc3)o2)cc1OC`, the inhibition in assay [1] was -2.99%; in assay [2] it was 4.59%; in assay [3], 32.7%; in assay [4], 10.7%; in [5] it was 53.6%; in [6], 10.2%. The inhibition in assay [7] stood at 56.2%; in assay [8] it was 7.95%; in assay [9], 44.7%; in assay [10], 1.08%; in assay [11], 18.9%; in assay [12], 11.1%. The inhibition in [13] was determined as 54.3%; in [14], 7.03%; in assay [15], 58%; in assay [16] it was 1.69%; in [17], 4.78%; in [18] it was 9.21%. Also, the figures for the inhibition in [19] and in [20] were 57.1% and 0.18%, respectively.
As to `O=C(Nc1n[nH]c2nnc(-c3cccnc3)cc12)C1CC1`, the inhibition in assay [1] was -4.92%; in assay [2], -1.11%; in [3], 1.39%; in assay [4] it was 0.14%; in [5], 3.4%; in [6] it was 2.2%. In addition, the inhibition in [7] was 3.78%; in assay [8] it was 0.59%; in assay [9], 2.57%; in assay [10] it was -0.5%; in assay [11], 3.43%; in [12] it was 0.48%. The inhibition in assay [13] came out at 3.53%; in assay [14], 3.47%; in assay [15], 6.91%; in [16], 0.19%; in assay [17] it was 1.54%; in assay [18], 0.77%. The values for the inhibition in assay [19] and in assay [20] were 3.61% and 0.08%, respectively.
With `CS(=O)(=O)CCNCc1ccoc1-c1ccc2ncnc(Nc3ccc(OCc4ccccc4)cc3)c2c1`, the inhibition in assay [1] is -2.12%; in assay [2], -3.3%; in assay [3], 0.24%; in assay [4] it was 0.81%; in assay [5], -0.01%; in assay [6], 0.87%. The inhibition in assay [7] is -0.25%; in assay [8], 1.54%; in assay [9], 1.56%; in assay [10], 1.58%; in assay [11], 0.75%; in assay [12], 0.71%. The inhibition in assay [13] is -0.62%; in assay [14], 2.05%; in assay [15], 0.92%; in assay [16], -0.16%; in [17], 1.21%; in [18] it was 1.41%. For the same compound, the results for the inhibition in assay [19] and in assay [20] were 3.46% and -0.99%, respectively.
For `c1cnn2ncc(-c3ccnc(NCCCN4CCOCC4)n3)c2c1`, the inhibition in assay [1] was -5.92%; in [2], 1.77%; in assay [3], 1.98%; in assay [4], 3.45%; in assay [5], 3.75%; in assay [6], 1.48%. The inhibition in assay [7] turned out to be 0.71%; in assay [8], 3.41%; in assay [9], 2.1%; in assay [10], 2.37%; in [11], 3.23%; in assay [12], 4.67%. For the same compound, the inhibition in assay [13] came to 1.93%; in assay [14] it was 2.22%; in [15], 6.5%; in assay [16], 2.15%; in assay [17], 3.78%; in assay [18] it was 2.25%. The inhibition in [19] is 1.19%; in assay [20], -7.99%.
Regarding `CCCNc1cccc(-n2ncc3c(N/N=C/c4ccncc4)ncnc32)c1`, the inhibition in assay [1] stood at 2.09%; in assay [2] it was 27.1%; in [3] it was 77.2%; in assay [4], 37.5%; in assay [5] it was 86%; in assay [6] it was 36.8%. Besides, the inhibition in assay [7] was 85.8%; in assay [8], 35.7%; in assay [9], 83.8%; in [10], 37.5%; in [11], 85.8%; in assay [12] it was 42.4%. Further, the inhibition in [13] was found to be 86.2%; in assay [14], 24.3%; in assay [15], 75.3%; in [16] it was 0.42%; in [17], 3.35%; in assay [18], 11.6%. For the same compound, the inhibition in assay [19] was 61.9%; in [20] it was 2.01%.
As for `CNC(=O)c1cncc(/C=C/c2ccccc2C)c1`, the inhibition in assay [1] was determined as 12%; in assay [2], 4.47%; in [3] it was 16.5%; in assay [4], 6.03%; in assay [5] it was 28.8%; in [6], 6.13%. Also, the inhibition in assay [7] is 22.7%; in [8], 5.28%; in [9] it was 19.3%; in assay [10], 1.47%; in assay [11] it was 4.28%; in assay [12] it was 6.17%. The inhibition in [13] was 31.7%; in assay [14], 5.99%; in assay [15] it was 25.9%; in [16], 4.09%; in assay [17], 4.22%; in assay [18], 6.78%. The inhibition in assay [19] was 16.1%; in assay [20] it was -3.18%.
Take `O=C(O[C@H]1CN[C@H](C#Cc2cc3ncnc(Nc4ccc5c(cnn5Cc5ccccc5)c4)c3s2)C1)N1CCOCC1`: the inhibition in assay [1] was 0.8%; in assay [2] it was 0.73%; in assay [3], 0.29%; in assay [4] it was -0.26%; in assay [5], 1.3%; in assay [6], 2.14%. Further, the inhibition in assay [7] was -0.2%; in assay [8], 0.53%; in assay [9] it was 0.83%; in assay [10], -1.97%; in [11] it was 0.36%; in assay [12] it was -0.26%. In addition, the inhibition in [13] was 0.7%; in [14], -0.22%; in [15], 2.55%; in assay [16] it was -0.47%; in [17], 0.05%; in assay [18] it was -0.58%. Besides, the inhibition in [19] is 2.25%; in [20], 0.41%.
Consider `Cc1ccc(-c2cc3c(NC(=O)C4CC4)ncnc3o2)cc1`, for which the inhibition in assay [1] was 1.82%; in [2] it was 5.52%; in assay [3], 18.3%; in [4] it was 5.91%; in [5] it was 24.2%; in assay [6], 3.97%. Besides, the inhibition in assay [7] is 22.8%; in [8], 6.11%; in assay [9], 23.7%; in assay [10], 4.71%; in assay [11] it was 14%; in assay [12], 7.48%. In addition, the inhibition came out at 29.1% in [13]; 5.87% in assay [14]; 30.4% in assay [15]; 4.09% in assay [16]; 10.7% in assay [17]; 3.64% in [18]. The inhibition in [19] is 2.5%; in assay [20] it was -6.86%.
Take `CCN1CCC(C(=O)Nc2n[nH]c3nnc(-c4cccc(F)c4F)cc23)CC1`: the inhibition is -6.98% in assay [1]; -0.54% in [2]; 0.15% in assay [3]; 0.08% in assay [4]; -0.56% in [5]; -0.54% in [6]. Moreover, the inhibition was -0.16% in assay [7]; -1.28% in assay [8]; -1.04% in assay [9]; 0.53% in [10]; 1.7% in assay [11]; -0.98% in assay [12]. In addition, the inhibition in assay [13] is -1.38%; in assay [14] it was 0.49%; in [15] it was 0.51%; in assay [16] it was 0.15%; in assay [17], 1.71%; in assay [18] it was 1.05%. Moreover, the inhibition in assay [19] was 1.43%; in assay [20], 1.6%.
For `CC1(C)CC(n2cnc(-c3ccc(F)cc3)c2-c2ccnc(N)n2)CC(C)(C)N1`, the inhibition is -4.18% in assay [1]; 1.94% in [2]; 2.09% in assay [3]; 0.18% in [4]; 0.59% in [5]; 2.43% in assay [6]. Moreover, the inhibition in assay [7] was determined as 0.27%; in [8], 0.65%; in [9] it was 0.31%; in assay [10], 1.92%; in [11], 4.98%; in assay [12], 8%. Further, the inhibition in [13] is 5.3%; in [14], -0.56%; in assay [15], 4.28%; in assay [16] it was -0.41%; in assay [17] it was 1.55%; in assay [18], -1.89%. Besides, the inhibition in [19] was 1.01%; in assay [20] it was -0.07%.
Consider `CC1=C(C(=O)Nc2ccc3[nH]nc(C)c3c2)C(c2ccc(C(F)(F)F)cc2)CC(=O)N1` (stereo not given), for which the inhibition in assay [1] was found to be 6.01%; in assay [2], 2.57%; in [3] it was 3.48%; in assay [4], 4.06%; in [5] it was 4.03%; in assay [6], 1.49%. The inhibition in assay [7] was 4.65%; in assay [8], 4.49%; in assay [9], 3.3%; in assay [10], 3.82%; in assay [11], 2.86%; in assay [12], 4.61%. Besides, the inhibition in [13] came out at 1.36%; in assay [14], 7.68%; in [15] it was 9.26%; in [16], 3.26%; in assay [17], 6.8%; in [18], 7.56%. Further, the inhibition in [19] was 7.08%; in assay [20], -3.17%.
For the compound `O=C(O[C@H]1CN[C@H](C#Cc2cc3ncnc(Nc4ccc(OCc5cccc(F)c5)c(Cl)c4)c3s2)C1)N1CCOCC1`, the inhibition in assay [1] is -5.21%; in [2], 0.66%; in assay [3], 4.53%; in assay [4], 3.67%; in assay [5], 5.92%; in assay [6], 2.25%. In addition, the inhibition was determined as 4.53% in assay [7]; 3.47% in assay [8]; 2.92% in assay [9]; 4.04% in assay [10]; 6.54% in assay [11]; 2.93% in assay [12]. For the same compound, the inhibition in assay [13] is 5.78%; in [14] it was 1.93%; in assay [15], 3.32%; in [16], 7.04%; in assay [17] it was 6.43%; in assay [18], 0.82%. Moreover, the figures for the inhibition in assay [19] and in [20] were 0.68% and -7.05%, respectively.

One may read the inhibition as the relative decrease from the control value, in per cent.

The values are drawn from ChEMBL document CHEMBL1961873, “Compounds: GSK PKIS; Assays: Nanosyn kinase panel” (2012).
